Assay outcomes deposited in PubChem BioAssay by National Center for Advancing Translational Sciences (NCATS).
Sampled rows, rich in hits. Any-hit rate of the full collection: about 11%.
G9a block: blocks human histone lysine methyltransferase G9a; Q96KQ7; G9a H3K9 monomethylation, AlphaScreen, 2 h; Potency, µM (highest dose often 102 µM), for inactives: at the top dose activity, negative = inhibition, usual class: inhibitors; actives 8.8% (n = 350,000); AID 504332; also: % is scaled to controls: 0 for no effect and ±100 for the full control effect; nearly all actives have a fitted effect of over 75% in size
Target sequence (Q96KQ7 913-1193 limits assumed): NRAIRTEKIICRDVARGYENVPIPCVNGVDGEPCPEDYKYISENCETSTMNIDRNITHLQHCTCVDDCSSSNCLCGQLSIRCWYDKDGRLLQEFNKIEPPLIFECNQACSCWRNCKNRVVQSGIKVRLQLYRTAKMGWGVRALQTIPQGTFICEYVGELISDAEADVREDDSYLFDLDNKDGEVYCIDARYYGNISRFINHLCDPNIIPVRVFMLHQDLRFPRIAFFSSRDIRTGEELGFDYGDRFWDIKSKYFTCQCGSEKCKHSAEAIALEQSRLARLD
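Compounds were preincubated with 20 nM G9a for 15 min, after which biotinylated H3K9 peptide (500 nM) and SAM (20 uM) started a 2 h room-temperature reaction. Monomethylated product was quantified by antibody-based AlphaScreen chemiluminescence.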
BAZ2B inh: BAZ2B (human) inhibition. Q9UIF8. Potency, µM (top dose mostly 114 µM), without a hit: at the highest dose activity change, negative = inhibition, most hits filed as inhibitors. AID 504333. AlphaScreen BAZ2B-H3K14Ac peptide displacement. actives 4.4% (n = 360,000); also: % is scaled to controls: 0 for no effect and ±100 for the full control effect; nearly all actives have a fitted effect of over 60% in size
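Complex of BAZ2B and biotin-H3K14Ac (50 nM apiece) forms over 30 min at RT, then faces library compounds up to 110 uM for another 30 min; AlphaScreen beads added, 20 min dark incubation, luminescence read.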
L3MBTL1 block: inhibitors of human L3MBTL1 | actives 0.66% (n = 230,000) | AlphaScreen L3MBTL1–H3K9me1 peptide binding | Q9Y468 | Potency, µM (highest dose often 57.1 µM), inactives show top-dose activity, negative = inhibition, actives largely listed as inhibitors; also: % is scaled to controls: 0 for no effect and ±100 for the full control effect; nearly all actives have a fitted effect of over 60% in size
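Read-out is AlphaScreen signal from streptavidin donor and nickel chelate acceptor beads (10 ug/mL final each) bridging L3MBTL1 (50 nM) and biotinylated K9-monomethylated H3(1-15) peptide (75 nM), after 30 min compound exposure at room temperature.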
HP1b binding inh: HP1-beta chromodomain-methylated histone interaction inhibition; P83916; AlphaScreen HP1-beta / biotin-H3K9me3 peptide binding; Potency, µM (doses to about 114 µM), without a hit: at the top dose activity change, negative = inhibition, most hits filed as inhibitors; actives 0.56% (n = 390,000); AID 540317; also: nearly all actives have a fitted effect of over 70% in size
Target sequence (P83916 whole entry, looked up): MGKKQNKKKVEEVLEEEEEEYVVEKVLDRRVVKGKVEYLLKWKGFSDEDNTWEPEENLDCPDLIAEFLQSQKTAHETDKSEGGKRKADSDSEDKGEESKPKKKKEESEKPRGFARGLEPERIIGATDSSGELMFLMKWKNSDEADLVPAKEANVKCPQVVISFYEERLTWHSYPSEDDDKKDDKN
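AlphaScreen: HP1-beta (50 nM) preformed 30 min with biotin-H3(1-18)K9me3 peptide (50 nM) in PBS pH 7.4, 0.01% Tween-20. Compound added for 30 min at RT, then streptavidin donor/nickel chelate acceptor beads (10 ug/mL) for 30 min.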
JMJD2A Tudor inh: inhibitors of human JMJD2A Tudor domain. AlphaScreen JMJD2A-Tudor / H3K4me3 peptide binding. Potency, µM (titrated, usually from 114 µM), for inactives: at the highest dose activity change, negative = inhibition, most hits filed as inhibitors. actives 4.4% (n = 390,000). AID 504339; also: % is scaled to controls: 0 for no effect and ±100 for the full control effect; nearly all actives have a fitted effect of over 50% in size
An asterisk follows results filed as active; ! = not confirmed by another sample; [ ] = remark or other dose. Calls follow the shape of the dose curve; as a rule, active = well fitted inhibition curve with a large enough effect; inconclusive = small, poorly fitted or top-dose-only effect; inactive = no such curve, though single readings can be large or run the other way. Potency is read from the fitted curve at half-maximal effect.

`CCOC(=O)c1ccc(N=c2sc(C(=O)OC)cc(=O)n2CCCN2CCOCC2)cc1` gave G9a block 50.1µM*, BAZ2B inh 50.1µM*, HP1b binding inh -8.4% and JMJD2A Tudor inh inconclusive.
`CN(C)c1ccc(S(=O)(=O)NCC(=O)OCC(=O)Nc2cc(Cl)cc(Cl)c2)cc1[N+](=O)[O-]` gave G9a block -17.2%[59 µM], BAZ2B inh inconclusive, L3MBTL1 block -11.4%, HP1b binding inh -19.2% and JMJD2A Tudor inh inconclusive.
`O=C(O)c1ccc(N/N=C/c2ccc(-c3ccc(Br)cc3)o2)cc1` gave G9a block -2.9%[59 µM], BAZ2B inh inconclusive, HP1b binding inh 10.4%[57 µM] and JMJD2A Tudor inh inconclusive.
Screening O=C(NCCc1nc2ccccc2n1CCCOc1ccccc1)C1CCCCC1 returned HP1b binding inh 24.0%[57 µM] and JMJD2A Tudor inh -10.8%[57.1 µM].
COc1ccccc1CNC(=O)C(=O)NCC(c1cccs1)S(=O)(=O)c1ccc(F)cc1 (centres undefined) was read as G9a block 4.9%[59 µM], BAZ2B inh 1.2%, HP1b binding inh 29.2% and JMJD2A Tudor inh -12.0%.
Screening COC(=O)c1cc(C(C)=O)n2ccccc12 returned G9a block 0.7%[59 µM], BAZ2B inh 50.1µM*, HP1b binding inh -6.5% and JMJD2A Tudor inh -17.8%[11.4 µM].
For COc1cc(F)c(S(=O)(=O)N2CCN(S(=O)(=O)c3ccc(N)cc3)CC2)c(F)c1 the results were JMJD2A Tudor inh -6.1%.
CC(C)(C)N/N=C/c1cc(Cl)cc([N+](=O)[O-])c1O was read as G9a block -1.2%[59 µM], BAZ2B inh inconclusive, L3MBTL1 block 4.7%, HP1b binding inh -33.2% and JMJD2A Tudor inh inconclusive.
For O=C1CCc2cc([S+](=O)([O-])Nc3ccc(N[S+](=O)([O-])c4ccc5c(c4)CCC(=O)N5)cc3)ccc2N1 the results were JMJD2A Tudor inh -5.7%.
For Cc1ccccc1Nc1c(-c2ccccn2)nc2ccccn12 the results were G9a block 39.8µM*, BAZ2B inh 10µM*, HP1b binding inh -4.7% and JMJD2A Tudor inh 50.1µM*.
Screening CCCCC#Cc1nc(N)c2ncn([C@@H]3O[C@H](C(=O)NCC)[C@@H](O)[C@H]3O)c2n1 returned G9a block 35.1%[12.7 µM].
For COc1cc(C(C(=O)NC2CCCCC2)N(Cc2cccs2)C(=O)Cc2c[nH]c3ccccc23)cc(OC)c1OC (centres undefined) the results were G9a block 11.4%, BAZ2B inh -1.5%, L3MBTL1 block -5.6%, HP1b binding inh 17.4% and JMJD2A Tudor inh -13.8%.
`COc1cc(OC)c(NC(=O)CSc2nc3ccncc3[nH]2)cc1Cl` gave G9a block 0.2%[59 µM], BAZ2B inh -13.1%, L3MBTL1 block -2.7%, HP1b binding inh 62.9% and JMJD2A Tudor inh -22.8%.
Screening O=C(CCCCn1c(=O)c2ccccc2n(CC(=O)Nc2cccc(F)c2)c1=O)NCCc1ccccc1 returned G9a block -4.0%[59 µM], BAZ2B inh -0.3%, HP1b binding inh 44.2% and JMJD2A Tudor inh -12.3%.
O=C(/C=C/c1cccnc1)c1ccc([N+](=O)[O-])cc1 was read as G9a block 12.6µM*, BAZ2B inh -18.1%, HP1b binding inh -17.2% and JMJD2A Tudor inh inconclusive.
`CCC(C)NCCC(=O)Nc1ccc(Cl)c(S(=O)(=O)Nc2ccc(Cl)cc2)c1` (centres undefined) gave G9a block -41.1%, BAZ2B inh -22.3%, L3MBTL1 block -4.3%, HP1b binding inh -4.3% and JMJD2A Tudor inh -19.0%.
`CCC(=O)Nc1nc(C)c(-c2csc(Nc3ccc(C(=O)O)cc3)n2)s1` gave G9a block 50.1µM*, BAZ2B inh -16.2%, HP1b binding inh 20.5% and JMJD2A Tudor inh -24.2%.
For CCOc1ccc2c(c1)C(C)=CC(C)(C)N2 the results were G9a block 8.91µM*!, BAZ2B inh 50.1µM*, L3MBTL1 block -12.5%, HP1b binding inh -7.1% and JMJD2A Tudor inh inconclusive.
